Results published in publication PMC4336329 (PLoS ONE, 2015).
About 14,000 (4.5%) of roughly 310,000 compounds showed an effect of 50% or more. Effects have a minus sign here. What follows is part of a selection rich in strong results, with near analogues and random picks from the rest.

Molecular target: human ether-à-go-go-related gene (hERG) potassium channel (human, UniProt Q12809)
Assay: primary screen, population patch clamp on CHO cells stably expressing hERG; higher = less effect of the substance
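Also: peak tail current of the secondary pulse compared with the same well before compound.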

Sequence of human ether-à-go-go-related gene (hERG) potassium channel (Q12809 whole entry, looked up): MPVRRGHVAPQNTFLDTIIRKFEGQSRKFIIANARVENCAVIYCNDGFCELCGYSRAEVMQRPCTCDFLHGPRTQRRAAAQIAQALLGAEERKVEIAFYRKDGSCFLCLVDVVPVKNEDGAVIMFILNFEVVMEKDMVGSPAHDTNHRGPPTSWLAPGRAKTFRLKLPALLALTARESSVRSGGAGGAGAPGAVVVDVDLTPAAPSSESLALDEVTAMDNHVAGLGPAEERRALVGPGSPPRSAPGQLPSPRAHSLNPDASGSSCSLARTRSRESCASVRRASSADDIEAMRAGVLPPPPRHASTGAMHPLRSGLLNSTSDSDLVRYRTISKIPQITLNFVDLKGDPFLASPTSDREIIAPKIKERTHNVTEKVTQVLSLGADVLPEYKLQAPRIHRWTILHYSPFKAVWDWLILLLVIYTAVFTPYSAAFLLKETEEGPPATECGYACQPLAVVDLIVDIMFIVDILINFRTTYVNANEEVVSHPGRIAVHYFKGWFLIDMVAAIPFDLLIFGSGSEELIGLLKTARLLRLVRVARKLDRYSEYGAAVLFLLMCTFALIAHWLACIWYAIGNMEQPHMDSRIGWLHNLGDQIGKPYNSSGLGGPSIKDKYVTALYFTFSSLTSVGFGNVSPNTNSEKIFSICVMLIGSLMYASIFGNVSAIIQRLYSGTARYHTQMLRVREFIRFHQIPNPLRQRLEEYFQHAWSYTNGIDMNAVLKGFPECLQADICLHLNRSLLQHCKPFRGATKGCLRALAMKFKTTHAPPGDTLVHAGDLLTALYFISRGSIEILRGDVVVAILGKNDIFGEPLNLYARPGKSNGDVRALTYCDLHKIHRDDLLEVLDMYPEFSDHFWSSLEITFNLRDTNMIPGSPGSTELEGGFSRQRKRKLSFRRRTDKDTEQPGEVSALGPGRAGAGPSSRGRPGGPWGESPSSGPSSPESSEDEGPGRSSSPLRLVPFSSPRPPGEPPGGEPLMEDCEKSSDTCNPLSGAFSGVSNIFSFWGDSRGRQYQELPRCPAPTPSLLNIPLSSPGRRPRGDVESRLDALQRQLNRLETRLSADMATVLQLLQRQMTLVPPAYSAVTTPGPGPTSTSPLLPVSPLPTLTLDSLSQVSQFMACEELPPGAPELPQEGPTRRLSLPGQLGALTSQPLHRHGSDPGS

Compared with `CCCCNC(=O)CN1C(=O)COc2ccc(S(=O)(=O)N3CCCCCC3)cc21`, `O=S(=O)(Nc1ccc(S(=O)(=O)N2CCCC2)cc1)c1ccccc1Br` is higher in “hERG current change (%, negative = inhibition) at 10uM” value: -1.25% for the first, 3.27% for the second.

Compared with `O=C(CSc1nc(=O)n2ccccc2n1)NCCc1ccccc1`, `Cn1c(SCC(=O)NCCc2ccccc2)nnc1-c1ccco1` is lower in “hERG current change (%, negative = inhibition) at 10uM” value: -1.36% for the first, -4.63% for the second.

Going from `Cc1ccc2nc(CSc3nnc(Cc4cccs4)n3C3CCCCC3)cc(=O)n2c1` to `O=C(CSc1nnc(-c2cccs2)n1C1CC1)NCC1CCCO1` (stereo not drawn), the “hERG current change (%, negative = inhibition) at 10uM” value rises from -15.6% to -0.536%.

Compared with `COc1cccc(C(=O)N/N=C/c2ccc(OC)c(COc3ccccc3C(N)=O)c2)c1`, `COc1ccc(CNC(=O)c2cccc(-c3ccc(C)c4ccccc34)n2)cc1` is lower in “hERG current change (%, negative = inhibition) at 10uM” value: -2.25% for the first, -24% for the second.

Going from `N#Cc1cc(Oc2ccc(Cl)cc2)c(N2CCOCC2)cc1C#N` to `COc1ccc(CC2(CO)CCN(CC3=Cc4cc(Cl)ccc4OC3)CC2)cc1`, the “hERG current change (%, negative = inhibition) at 10uM” value falls from -1.79% to -58.3%.

Compared with `O=C(O)CCCCCNC(=O)CSc1nnc(-c2ccco2)n1-c1ccccc1`, `O=C(CSc1nnc(-c2ccco2)n1-c1ccccc1)NCCc1ccccc1` is lower in “hERG current change (%, negative = inhibition) at 10uM” value: 11.9% for the first, -69.4% for the second.

Compared with `CN(Cc1ccccc1)C(=O)CSc1nnc(-c2ccco2)n1-c1ccccc1`, `O=C(CSc1nnc(-c2ccccc2)n1-c1ccccc1)NCc1ccco1` is higher in “hERG current change (%, negative = inhibition) at 10uM” value: -80.2% for the first, 1.47% for the second.

Compared with `Cc1cccc(-n2c(SCC(=O)NCc3ccco3)nnc2-c2ccco2)c1`, `O=C(CSc1nnc(-c2ccco2)n1-c1ccccc1)NCc1ccco1` is higher in “hERG current change (%, negative = inhibition) at 10uM” value: -75.7% for the first, -67.8% for the second.

Compared with `Cc1cccc(-n2c(SCC(N)=O)nnc2-c2ccco2)c1`, `CNC(=O)CSc1nnc(-c2ccco2)n1-c1cccc(C)c1` is lower in “hERG current change (%, negative = inhibition) at 10uM” value: -1.07% for the first, -4.75% for the second.

Compared with `NC(=O)CSc1nnc(-c2ccco2)n1-c1ccccc1`, `CC(=O)CSc1nnc(-c2ccco2)n1-c1ccccc1` is lower in “hERG current change (%, negative = inhibition) at 10uM” value: 16.1% for the first, -11.7% for the second.

Going from `Cc1nnc(SCC(=O)NCc2ccco2)n1-c1ccccc1` to `O=C(CSc1nnc(-c2cccs2)n1-c1ccccc1)NCc1ccco1`, the “hERG current change (%, negative = inhibition) at 10uM” value falls from 26.1% to -73%.

Compared with `O=C(N1CCCCC1)N1CCN(S(=O)(=O)c2ccccc2)CC1`, `O=C(c1ccccc1)N1CCN(C2c3cccc4cccc(c34)C2NS(=O)(=O)c2ccccc2)CC1` (stereo not drawn) is lower in “hERG current change (%, negative = inhibition) at 10uM” value: 10.4% for the first, -21.9% for the second.

Going from `Nc1cc(-c2ccc(Cl)cc2)nn1S(=O)(=O)c1ccc(Cl)cc1` to `COc1ccc(-c2ccc(NS(=O)(=O)c3cc([N+](=O)[O-])ccc3C)cc2)nn1`, the “hERG current change (%, negative = inhibition) at 10uM” value falls from 19.1% to -25.5%.

Compared with `CC(=O)Nc1ccc(OCc2cnc(Cl)s2)cc1`, `CN(CC(=O)Nc1ccc(Cl)cc1)S(=O)(=O)c1ccc2c(c1)n(C)c(=O)c(=O)n2C` is higher in “hERG current change (%, negative = inhibition) at 10uM” value: 11.3% for the first, 16.3% for the second.

Compared with `CCN(C(=O)COC(=O)c1c(C)nsc1NC)c1ccccc1`, `CCC(=NCc1ccccc1)C1=C(O)C(C(=O)OC)C(C)(C)CC1=O` (stereo not drawn) is lower in “hERG current change (%, negative = inhibition) at 10uM” value: -11.9% for the first, -17% for the second.

Going from `Cc1onc(-c2ccccc2)c1C(=O)NNC(=S)NC(=O)/C=C/c1ccccc1` to `O=C(CSc1nnc(-c2cccs2)n1-c1ccccc1)NCC1CCCO1` (stereo not drawn), the “hERG current change (%, negative = inhibition) at 10uM” value falls from 16.2% to -74.1%.

Going from `C[C@@H]1CC=C[C@H]2[C@H]1C(=O)N(Cc1ccccc1)[C@H]2c1ccc(-c2ccc(F)cc2)cc1F` to `CN(/N=C/c1c[nH]c2ccccc12)c1cnn(-c2ccc(F)c(Cl)c2)c(=O)c1Cl`, the “hERG current change (%, negative = inhibition) at 10uM” value falls from -0.198% to -5.66%.

Going from `CCn1c(SCC(=O)NCc2ccco2)nnc1-c1cccs1` to `Cc1cc(C)nc(SCc2nnc(SCC(=O)NCc3ccco3)n2-c2ccccc2)n1`, the “hERG current change (%, negative = inhibition) at 10uM” value falls from -8.86% to -14.5%.

Going from `Cc1nnc(SCC(=O)NCC2CCCO2)n1-c1ccccc1` (stereo not drawn) to `O=C(CSc1nc2c(c(=O)n1-c1ccc(Cl)cc1)SCC2)NCC1CCCO1` (stereo not drawn), the “hERG current change (%, negative = inhibition) at 10uM” value falls from -4.28% to -34.5%.

Going from `O=C(CSc1nc2c(c(=O)n1-c1ccc(F)cc1)SCC2)NCC1CCCO1` (stereo not drawn) to `O=C(CSc1nc2c(c(=O)n1-c1ccc(Br)cc1)SCC2)NCC1CCCO1` (stereo not drawn), the “hERG current change (%, negative = inhibition) at 10uM” value falls from -2.45% to -60.9%.

First: CCOc1ccccc1CN1CCNC(=O)C1CC(=O)N(C)Cc1nonc1C (stereo not drawn)
Second: OCC1(CCOc2ccccc2)CCN(CC2=Cc3cc(Cl)ccc3OC2)CC1
The “hERG current change (%, negative = inhibition) at 10uM” value of the first is higher: 8.59% for the first, -21.9% for the second.

Going from `COc1cccc(CC2(CO)CCCN(CC3=Cc4cc(OC)ccc4OC3)C2)c1` (stereo not drawn) to `COc1cccc(CC2(CO)CCCN(CC3=Cc4cc(Cl)ccc4OC3)C2)c1` (stereo not drawn), the “hERG current change (%, negative = inhibition) at 10uM” value rises from -21.5% to -7.49%.

For `COc1ccc2c(c1)C=C(CN1CCC(CO)(CCc3ccccc3)CC1)CO2`, the “hERG current change (%, negative = inhibition) at 10uM” value was -77.1%.
